# Results: PubChem BioAssay (EPA / NIEHS)
# Values joined by “and” are separate entries in the source; they are usually repeats but may differ in a detail not shown here. Equal values may be shown once. Inconclusive results are not listed. Active and inactive are the calls of the source. How the source made its calls: active means hit-call score of the fitted dose curve at least 0.9, where 1 is the maximum; inconclusive means response in the unintended direction; inactive means score below 0.9.
# Columns and labels:
# [1] = target: human Sirtuin 1 (SIRT1), SIRT1 (gene 23411) (UniProt Q96EB6); assay: NVS_ENZ_hSIRT1: NovaScreen (NVS) Enzymatic Assay for human Sirtuin 1 (SIRT1) (AID 2283219)
# Sequence of human Sirtuin 1 (SIRT1), SIRT1 (gene 23411) (Q96EB6 whole entry, looked up): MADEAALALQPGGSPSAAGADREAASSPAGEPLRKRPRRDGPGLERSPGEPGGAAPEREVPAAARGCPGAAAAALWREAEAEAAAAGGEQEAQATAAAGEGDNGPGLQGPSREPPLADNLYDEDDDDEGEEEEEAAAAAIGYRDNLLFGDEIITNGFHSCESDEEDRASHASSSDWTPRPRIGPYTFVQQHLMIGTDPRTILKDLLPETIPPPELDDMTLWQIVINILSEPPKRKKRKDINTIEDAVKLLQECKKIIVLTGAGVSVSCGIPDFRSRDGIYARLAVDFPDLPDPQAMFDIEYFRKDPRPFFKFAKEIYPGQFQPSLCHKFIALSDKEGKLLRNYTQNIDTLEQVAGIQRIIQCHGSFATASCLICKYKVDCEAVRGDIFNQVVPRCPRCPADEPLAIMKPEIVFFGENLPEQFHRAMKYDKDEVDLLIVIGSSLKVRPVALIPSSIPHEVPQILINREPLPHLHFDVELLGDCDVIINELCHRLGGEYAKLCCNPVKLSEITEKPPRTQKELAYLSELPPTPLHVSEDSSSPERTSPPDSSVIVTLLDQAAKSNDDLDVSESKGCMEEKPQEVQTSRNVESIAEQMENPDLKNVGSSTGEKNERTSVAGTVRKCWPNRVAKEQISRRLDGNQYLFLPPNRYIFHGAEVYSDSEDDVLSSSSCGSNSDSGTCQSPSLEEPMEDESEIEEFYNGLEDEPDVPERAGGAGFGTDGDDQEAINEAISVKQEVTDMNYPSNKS
# Summary of the method: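 Cell-free recombinant SIRT1 with a fluorescent substrate; substrate and product separated by electrophoretic mobility shift and read by fluorescence intensity, 1 h after dosing. Primary screen at 25 uM in duplicate; hits re-run in concentration-response up to 50 uM, relative to DMSO.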
# [2] = target: Tyrosine-protein phosphatase non-receptor type 14 (Homo sapiens) (UniProt Q15678); assay: NVS_ENZ_hPTPN14: NovaScreen (NVS) Enzymatic Assay for human Protein Tyrosine Phosphatase Non-receptor Type 14 (PTPN14) (AID 2283206)
# Summary of the method: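 Fluorescent substrate turnover by recombinant human PTPN14 was measured 0.5 h after compound addition, with substrate and product separated by mobility shift. Single-point screening at 25 uM, then concentration-response up to 50 uM for chemicals meeting threshold (e.g., 30% inhibition).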
# [3] = target: human Protein Tyrosine Phosphatase Receptor Type B (PTPRB), PTPRB (gene 5787) (UniProt P23467); assay: NVS_ENZ_hPTPRB: NovaScreen (NVS) Enzymatic Assay for human Protein Tyrosine Phosphatase Receptor Type B (PTPRB) (AID 2283211)
# Summary of the method: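 Recombinant human PTPRB with a fluorescent substrate, product separated by electrophoretic mobility shift; read 1 h after dosing. Primary screen in duplicate at 25 uM; actives then retested in concentration series; loss of signal versus DMSO.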
# [4] = target: human Sirtuin 3 (SIRT3), SIRT3 (gene 23410) (UniProt Q9NTG7); assay: NVS_ENZ_hSIRT3: NovaScreen (NVS) Enzymatic Assay for human Sirtuin 3 (SIRT3) (AID 2283222)
# Summary of the method: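 Cell-free enzyme assay with recombinant protein and fluorescent substrate, product separated by electrophoretic mobility shift; read 1 hour after dosing. Screened in duplicate at 25 uM, then singleton concentration-response up to 50 uM; loss of signal versus DMSO.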
# [5] = target: human Tropomyosin Receptor Kinase A (TRKA), NTRK1 (gene 4914) (UniProt P04629); assay: NVS_ENZ_hTrkA: NovaScreen (NVS) Enzymatic Assay for human Tropomyosin Receptor Kinase A (TRKA) (AID 2283224)
# Summary of the method: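 Compounds were screened at 25 uM in duplicate, then concentration series to a 50 uM top for those meeting threshold (e.g. 30% inhibition). Enzyme was recombinant human TrkA, incubated 1 h. Product formation was quantified by fluorescence after mobility-shift separation.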
# [6] = target: human Tyrosine Protein Kinase Receptor Tie-2 (Tie2), TEK (gene 7010) (UniProt Q02763); assay: NVS_ENZ_hTie2: NovaScreen (NVS) Enzymatic Assay for human Tyrosine Protein Kinase Receptor Tie-2 (Tie2) (AID 2283225)
# Sequence of human Tyrosine Protein Kinase Receptor Tie-2 (Tie2), TEK (gene 7010) (Q02763 whole entry, looked up): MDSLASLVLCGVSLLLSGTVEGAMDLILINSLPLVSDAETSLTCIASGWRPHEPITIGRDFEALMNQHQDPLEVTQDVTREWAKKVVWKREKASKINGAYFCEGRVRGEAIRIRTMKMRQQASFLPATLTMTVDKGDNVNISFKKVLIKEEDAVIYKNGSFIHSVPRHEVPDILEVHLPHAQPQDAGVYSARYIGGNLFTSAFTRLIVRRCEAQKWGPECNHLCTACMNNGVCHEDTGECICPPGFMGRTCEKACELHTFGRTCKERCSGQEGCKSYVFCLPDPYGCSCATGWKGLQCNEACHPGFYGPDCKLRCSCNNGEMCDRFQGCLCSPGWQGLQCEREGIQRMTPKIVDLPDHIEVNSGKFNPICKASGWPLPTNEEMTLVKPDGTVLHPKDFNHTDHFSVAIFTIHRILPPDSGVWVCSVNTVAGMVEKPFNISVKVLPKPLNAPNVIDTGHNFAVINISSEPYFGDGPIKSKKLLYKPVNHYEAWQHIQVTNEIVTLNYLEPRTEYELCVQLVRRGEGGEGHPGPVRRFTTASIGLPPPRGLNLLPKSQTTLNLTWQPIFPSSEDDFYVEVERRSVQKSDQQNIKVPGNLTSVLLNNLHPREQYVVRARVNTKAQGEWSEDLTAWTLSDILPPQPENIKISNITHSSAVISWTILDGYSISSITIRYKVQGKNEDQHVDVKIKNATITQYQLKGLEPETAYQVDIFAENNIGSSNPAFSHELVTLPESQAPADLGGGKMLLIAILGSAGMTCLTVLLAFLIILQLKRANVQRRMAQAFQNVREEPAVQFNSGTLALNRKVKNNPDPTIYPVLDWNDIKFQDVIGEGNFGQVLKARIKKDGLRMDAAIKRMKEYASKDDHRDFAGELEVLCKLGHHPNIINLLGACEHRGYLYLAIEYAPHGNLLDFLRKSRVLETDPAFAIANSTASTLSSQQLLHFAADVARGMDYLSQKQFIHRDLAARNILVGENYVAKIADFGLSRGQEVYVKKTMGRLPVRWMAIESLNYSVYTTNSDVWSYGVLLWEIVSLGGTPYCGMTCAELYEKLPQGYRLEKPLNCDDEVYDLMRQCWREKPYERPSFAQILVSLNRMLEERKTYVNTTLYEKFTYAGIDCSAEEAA
# Summary of the method: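 Substrate and product were separated by mobility shift and detected by fluorescence after a 1-hour reaction with recombinant Tie2. Chemicals passing a 25 uM single-point screen were titrated to a maximum of 50 uM. Results were normalized to DMSO baseline.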
# [7] = target: human Vascular Endothelial Growth Factor Receptor 1 (VEGFR1), FLT1 (gene 2321) (UniProt P17948); assay: NVS_ENZ_hVEGFR1: NovaScreen (NVS) Enzymatic Assay for human Vascular Endothelial Growth Factor Receptor 1 (VEGFR1) (AID 2283226)
# Summary of the method: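 Kinase activity of recombinant human VEGFR1 was read by fluorescence after electrophoretic separation of product from substrate, 1 h post-dosing; initial duplicate single-point testing at 25 uM, followed by concentration-series follow-up, with DMSO as baseline.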
# [8] = target: human Rho Associated Coiled-coil Containing Protein Kinase 1 (ROCK1), ROCK1 (gene 6093) (UniProt Q13464); assay: NVS_ENZ_hROCK1: NovaScreen (NVS) Enzymatic Assay for human Rho Associated Coiled-coil Containing Protein Kinase 1 (ROCK1) (AID 2283214)
# Summary of the method: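 Compounds first run in duplicate at 25 uM against recombinant human ROCK1, then followed in concentration series. Kinase activity was read 1 h post-dosing by fluorescence with mobility-shift separation, as signal loss relative to DMSO.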
# [9] = target: human Protein Tyrosine Phosphatase Non-receptor Type 9 (PTPN9), PTPN9 (gene 5780) (UniProt P43378); assay: NVS_ENZ_hPTPN9: NovaScreen (NVS) Enzymatic Assay for human Protein Tyrosine Phosphatase Non-receptor Type 9 (PTPN9) (AID 2283209)
# Summary of the method: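 Sf9-expressed enzyme in a cell-free assay, fluorescence read 1.33 h after dosing with mobility-shift separation of substrate and product. Tested at 25 uM in duplicate, then up to 50 uM; signal loss versus DMSO.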
# [10] = target: human Protein Tyrosine Phosphatase Non-receptor Type 6 (PTPN6), PTPN6 (gene 5777) (UniProt P29350); assay: NVS_ENZ_hPTPN6: NovaScreen (NVS) Enzymatic Assay for human Protein Tyrosine Phosphatase Non-receptor Type 6 (PTPN6) (AID 2283210)
# Summary of the method: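 Recombinant human PTPN6 from SF9 cells, enzyme activity followed by fluorescence after mobility-shift separation of substrate and product at 1.33 h. Chemicals first tested at a single 25 uM in duplicate, then confirmed across concentration series; loss of signal relative to DMSO.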
# [11] = target: human Raf-1 Proto-Oncogene, serine/threonine Kinase (RAF1), RAF1 (gene 5894) (UniProt P04049); assay: NVS_ENZ_hRAF1: NovaScreen (NVS) Enzymatic Assay for human Raf-1 Proto-Oncogene, serine/threonine Kinase (RAF1) (AID 2283216)
# Summary of the method: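 Single-point screening at 25 uM (duplicate), followed by singleton concentration-response to 50 uM maximum for chemicals exceeding threshold. Enzyme activity from fluorescent substrate-product mobility-shift separation after 1 h, relative to DMSO.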
# [12] = target: human Vascular Endothelial Growth Factor Receptor 2 (VEGFR2), KDR (gene 3791) (UniProt P35968); assay: NVS_ENZ_hVEGFR2: NovaScreen (NVS) Enzymatic Assay for human Vascular Endothelial Growth Factor Receptor 2 (VEGFR2) (AID 2283230)
# Summary of the method: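 Cell-free recombinant VEGFR2 kinase, fluorescent substrate with electrophoretic mobility-shift separation; read 1 h after dosing. Screened at 25 uM in duplicate, hits to concentration-response up to 50 uM; loss-of-signal versus DMSO.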
# [13] = target: human Protein Tyrosine Phosphatase Non-receptor Type 2 (PTPN2), PTPN2 (gene 5771) (UniProt P17706); assay: NVS_ENZ_hPTPN2: NovaScreen (NVS) Enzymatic Assay for human Protein Tyrosine Phosphatase Non-receptor Type 2 (PTPN2) (AID 2283207)
# Sequence of human Protein Tyrosine Phosphatase Non-receptor Type 2 (PTPN2), PTPN2 (gene 5771) (P17706 whole entry, looked up): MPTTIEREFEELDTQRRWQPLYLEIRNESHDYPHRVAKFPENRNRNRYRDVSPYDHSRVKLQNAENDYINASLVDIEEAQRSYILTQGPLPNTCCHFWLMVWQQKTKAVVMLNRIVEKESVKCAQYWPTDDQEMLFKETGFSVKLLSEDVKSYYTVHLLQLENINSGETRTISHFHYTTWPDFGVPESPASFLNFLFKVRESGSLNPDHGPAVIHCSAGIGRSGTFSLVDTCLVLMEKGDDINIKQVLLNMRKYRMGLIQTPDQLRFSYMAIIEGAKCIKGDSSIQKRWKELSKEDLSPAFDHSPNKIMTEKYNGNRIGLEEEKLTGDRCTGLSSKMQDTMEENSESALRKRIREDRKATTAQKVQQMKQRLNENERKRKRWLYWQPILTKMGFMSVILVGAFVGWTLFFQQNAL
# Summary of the method: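 Activity measured as fluorescence after mobility-shift separation of substrate and product, 1 h after compound. Duplicate single-point 25 uM primary testing, concentration series for actives; inhibition scored as signal loss relative to DMSO baseline.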
# [14] = target: human Protein Tyrosine Phosphatase Receptor Type F (PTPRF), PTPRF (gene 5792) (UniProt P10586); assay: NVS_ENZ_hPTPRF: NovaScreen (NVS) Enzymatic Assay for human Protein Tyrosine Phosphatase Receptor Type F (PTPRF) (AID 2283213)
# Sequence of human Protein Tyrosine Phosphatase Receptor Type F (PTPRF), PTPRF (gene 5792) (P10586 whole entry, looked up): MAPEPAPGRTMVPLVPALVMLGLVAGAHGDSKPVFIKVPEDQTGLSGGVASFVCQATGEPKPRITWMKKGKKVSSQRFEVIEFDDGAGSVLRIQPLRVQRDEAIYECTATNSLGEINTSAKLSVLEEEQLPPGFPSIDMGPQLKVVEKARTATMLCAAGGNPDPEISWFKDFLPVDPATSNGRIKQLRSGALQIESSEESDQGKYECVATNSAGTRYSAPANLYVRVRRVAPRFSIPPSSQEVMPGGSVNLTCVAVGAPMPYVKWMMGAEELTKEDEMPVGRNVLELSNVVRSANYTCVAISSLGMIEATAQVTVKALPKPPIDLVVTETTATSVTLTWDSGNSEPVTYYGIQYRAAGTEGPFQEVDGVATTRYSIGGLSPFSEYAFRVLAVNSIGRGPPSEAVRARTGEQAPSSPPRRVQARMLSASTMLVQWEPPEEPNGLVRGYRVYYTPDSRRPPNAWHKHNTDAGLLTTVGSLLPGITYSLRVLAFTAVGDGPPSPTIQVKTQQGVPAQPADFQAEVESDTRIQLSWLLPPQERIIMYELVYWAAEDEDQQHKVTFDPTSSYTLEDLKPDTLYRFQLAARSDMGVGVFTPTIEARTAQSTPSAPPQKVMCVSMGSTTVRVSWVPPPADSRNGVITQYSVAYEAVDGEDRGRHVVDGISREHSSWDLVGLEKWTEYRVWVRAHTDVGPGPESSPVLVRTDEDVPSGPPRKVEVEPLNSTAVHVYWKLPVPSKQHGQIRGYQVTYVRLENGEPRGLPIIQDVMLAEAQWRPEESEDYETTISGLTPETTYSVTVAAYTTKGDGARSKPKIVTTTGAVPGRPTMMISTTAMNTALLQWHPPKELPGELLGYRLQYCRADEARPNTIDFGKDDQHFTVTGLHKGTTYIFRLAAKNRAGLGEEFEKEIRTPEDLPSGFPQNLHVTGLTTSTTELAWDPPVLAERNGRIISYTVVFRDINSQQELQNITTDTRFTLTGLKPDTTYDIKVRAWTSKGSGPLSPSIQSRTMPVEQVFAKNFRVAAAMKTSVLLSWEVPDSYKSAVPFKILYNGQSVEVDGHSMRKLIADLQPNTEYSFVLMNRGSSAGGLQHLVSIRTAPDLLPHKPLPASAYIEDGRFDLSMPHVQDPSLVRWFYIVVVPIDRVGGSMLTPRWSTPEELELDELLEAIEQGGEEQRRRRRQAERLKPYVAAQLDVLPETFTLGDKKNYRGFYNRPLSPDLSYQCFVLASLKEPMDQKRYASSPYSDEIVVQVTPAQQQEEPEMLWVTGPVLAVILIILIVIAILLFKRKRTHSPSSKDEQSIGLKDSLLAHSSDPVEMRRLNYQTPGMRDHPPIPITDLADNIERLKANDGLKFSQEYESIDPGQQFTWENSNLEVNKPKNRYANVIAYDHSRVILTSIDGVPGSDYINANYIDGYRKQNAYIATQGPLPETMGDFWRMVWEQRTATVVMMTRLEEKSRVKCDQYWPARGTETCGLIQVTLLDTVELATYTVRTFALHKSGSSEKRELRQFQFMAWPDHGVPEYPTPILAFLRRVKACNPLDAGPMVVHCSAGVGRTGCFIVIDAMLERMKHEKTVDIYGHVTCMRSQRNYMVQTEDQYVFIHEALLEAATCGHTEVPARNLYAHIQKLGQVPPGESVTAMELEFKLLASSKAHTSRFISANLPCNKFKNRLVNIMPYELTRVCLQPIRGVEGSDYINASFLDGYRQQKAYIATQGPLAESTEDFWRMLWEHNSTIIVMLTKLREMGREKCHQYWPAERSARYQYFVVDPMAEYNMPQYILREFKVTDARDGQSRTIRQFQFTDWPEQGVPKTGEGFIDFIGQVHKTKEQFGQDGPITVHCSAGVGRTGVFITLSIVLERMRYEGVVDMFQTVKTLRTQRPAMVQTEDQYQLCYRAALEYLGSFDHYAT
# Summary of the method: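 Cell-free fluorescence enzyme assay with recombinant protein and substrate; product separated by electrophoretic mobility shift. Read 1 h after dosing, single 25 uM duplicate screen, then concentration-response up to 50 uM; loss of signal vs DMSO.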
# [15] = target: human Protein Tyrosine Phosphatase Receptor Type M (PTPRM), PTPRM (gene 5797) (UniProt P28827); assay: NVS_ENZ_hPTPRM: NovaScreen (NVS) Enzymatic Assay for human Protein Tyrosine Phosphatase Receptor Type M (PTPRM) (AID 2283215)
# Summary of the method: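 Read-out is fluorescence after electrophoretic separation of substrate and product, taken 1.33 h post-dosing with recombinant enzyme. Compounds screened at 25 uM in duplicate, then concentration series for actives; activity as signal loss relative to DMSO.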
# [16] = target: human SRC Proto-Oncogene, Non-receptor Tyrosine Kinase (SRC), SRC (gene 6714) (UniProt P12931); assay: NVS_ENZ_hSRC: NovaScreen (NVS) Enzymatic Assay for human SRC Proto-Oncogene, Non-receptor Tyrosine Kinase (SRC) (AID 2283223)
# Summary of the method: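 Compounds passing 30% inhibition at 25 uM (duplicate) were titrated to a top concentration of 50 uM. Enzyme activity read by fluorescence with mobility-shift substrate/product separation after 1 h; DMSO baseline.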
# [17] = target: rabbit Imidazoline 2 Central (I2C), CKB (gene 100009085) (UniProt P00567); assay: NVS_ENZ_rabI2C: NovaScreen (NVS) Enzymatic Assay for rabbit Imidazoline 2 Central (I2C) (AID 2283228)
# Summary of the method: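 Rabbit brain membranes, cell-free; readout by filter-based scintillation counting 1.5 hours after dosing, loss of signal vs DMSO. Initial duplicate test at 25 uM, then concentration-response with 50 uM top concentration.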
# [18] = target: human Protein Tyrosine Phosphatase Non-receptor Type 4 (PTPN4), PTPN4 (gene 5775) (UniProt P29074); assay: NVS_ENZ_hPTPN4: NovaScreen (NVS) Enzymatic Assay for human Protein Tyrosine Phosphatase Non-receptor Type 4 (PTPN4) (AID 2283208)
# Sequence of human Protein Tyrosine Phosphatase Non-receptor Type 4 (PTPN4), PTPN4 (gene 5775) (P29074 whole entry, looked up): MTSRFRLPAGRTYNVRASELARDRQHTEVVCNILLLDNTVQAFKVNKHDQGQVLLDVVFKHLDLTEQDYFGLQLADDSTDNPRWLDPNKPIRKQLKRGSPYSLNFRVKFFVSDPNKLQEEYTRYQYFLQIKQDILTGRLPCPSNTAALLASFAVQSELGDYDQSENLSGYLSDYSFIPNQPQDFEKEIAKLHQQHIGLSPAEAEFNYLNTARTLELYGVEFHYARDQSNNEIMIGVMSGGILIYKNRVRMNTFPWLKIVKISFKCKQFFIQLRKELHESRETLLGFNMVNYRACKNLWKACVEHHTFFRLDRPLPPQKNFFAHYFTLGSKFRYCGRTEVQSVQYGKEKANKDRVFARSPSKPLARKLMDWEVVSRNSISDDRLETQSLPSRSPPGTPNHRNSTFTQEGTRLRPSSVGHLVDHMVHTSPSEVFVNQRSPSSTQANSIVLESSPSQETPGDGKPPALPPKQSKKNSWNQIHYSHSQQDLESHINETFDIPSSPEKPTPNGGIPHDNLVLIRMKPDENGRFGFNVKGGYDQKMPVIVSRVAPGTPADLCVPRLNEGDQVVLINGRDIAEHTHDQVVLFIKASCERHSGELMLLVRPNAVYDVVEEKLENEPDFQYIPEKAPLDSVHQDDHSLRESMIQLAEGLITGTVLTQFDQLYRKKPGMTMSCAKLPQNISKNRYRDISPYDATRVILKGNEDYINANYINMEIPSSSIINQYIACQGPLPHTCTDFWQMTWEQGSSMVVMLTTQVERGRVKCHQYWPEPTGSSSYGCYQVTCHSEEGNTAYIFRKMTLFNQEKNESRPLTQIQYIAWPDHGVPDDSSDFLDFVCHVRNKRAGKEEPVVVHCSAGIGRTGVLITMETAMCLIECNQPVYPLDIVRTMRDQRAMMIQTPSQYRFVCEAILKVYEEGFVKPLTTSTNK
# Summary of the method: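 Screened in duplicate at 25 uM, with hits then titrated to a top concentration of 50 uM. Recombinant Sf9-derived PTPN4 turnover was read by fluorescence with electrophoretic separation, 1.33 h after compound addition. DMSO served as baseline.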
# [19] = target: human Vascular Endothelial Growth Factor Receptor 3 (VEGFR3), FLT4 (gene 2324) (UniProt P35916); assay: NVS_ENZ_hVEGFR3: NovaScreen (NVS) Enzymatic Assay for human Vascular Endothelial Growth Factor Receptor 3 (VEGFR3) (AID 2283229)
# Summary of the method: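 Chemicals first run in duplicate at 25 uM, with actives re-tested in concentration series to a top of 50 uM. Recombinant VEGFR3 activity measured after 1 h via fluorescence with mobility-shift product separation; inhibition fitted relative to DMSO.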
# [20] = target: human Sirtuin 2 (SIRT2), SIRT2 (gene 22933) (UniProt Q8IXJ6); assay: NVS_ENZ_hSIRT2: NovaScreen (NVS) Enzymatic Assay for human Sirtuin 2 (SIRT2) (AID 2283217)
# Summary of the method: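 Single-point duplicate screen at 25 uM, then concentration-response (max 50 uM) for chemicals passing threshold. Enzyme activity of recombinant human SIRT2 measured after 1 hr by fluorescence with mobility-shift separation of product; DMSO baseline.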
smiles,measurement,setting,value
CS/C(C)=N/OC(=O)N(C)SN(C)C(=O)O/N=C(\C)SC,AC50,[1],6.69 µM (active)
CCCN(CCC)c1c([N+](=O)[O-])cc(S(N)(=O)=O)cc1[N+](=O)[O-],outcome,[2],inactive
same,outcome,[3],inactive
same,outcome,[4],inactive
same,outcome,[5],inactive
same,outcome,[6],inactive
same,outcome,[7],inactive
CON(C)C(=O)Nc1ccc(Cl)c(Cl)c1,outcome,[8],inactive
C=CCC1=C(C)C(OC(=O)C2C(C=C(C)C)C2(C)C)CC1=O (stereo not drawn),outcome,[9],inactive
same,outcome,[10],inactive
same,outcome,[11],inactive
same,outcome,[4],inactive
same,outcome,[12],inactive
O=C(O)c1nc(Cl)ccc1Cl,outcome,[11],inactive
CNC(=O)ON=CC(C)(C)SC,outcome,[11],inactive
CCCCOC(=O)c1ccccc1C(=O)OCCCC,outcome,[2],inactive
same,outcome,[10],inactive
same,outcome,[11],inactive
same,outcome,[6],inactive
O=C(O)COc1nc(Cl)c(Cl)cc1Cl,outcome,[13],inactive
CCON=C(CC)C1=C(O)CC(c2c(C)cc(C)cc2C)CC1=O (stereo not drawn),outcome,[11],inactive
CC1COC(Cn2cncn2)(c2ccc(Oc3ccc(Cl)cc3)cc2Cl)O1 (stereo not drawn),outcome,[8],inactive
same,outcome,[4],inactive
CNC(=S)S,outcome,[2],inactive
same,outcome,[13],inactive
same,AC50,[9],13.5 µM (active)
same,outcome,[10],inactive
same,outcome,[3],inactive
same,AC50,[14],15.5 µM (active)
same,outcome,[15],inactive
same,outcome,[16],inactive
same,outcome,[6],inactive
same,outcome,[17],inactive
COC(=O)C(C)Oc1ccc(Oc2ccc(Cl)cc2Cl)cc1 (stereo not drawn),outcome,[6],inactive
N#Cc1cc(Br)c(O)c(Br)c1,outcome,[18],inactive
same,outcome,[9],inactive
same,outcome,[8],inactive
same,outcome,[5],inactive
same,outcome,[19],inactive
CC(Oc1ccc(Cl)cc1Cl)C(=O)O (stereo not drawn),outcome,[5],inactive
CCNc1nc(Cl)nc(NC(C)C)n1,outcome,[3],inactive
same,outcome,[19],inactive
CCCCNC(=O)OCC#CI,outcome,[2],inactive
same,outcome,[18],inactive
same,outcome,[20],inactive
same,AC50,[1],11.9 µM (active) and 10.7 µM (active)
same,outcome,[4],inactive
CCCC1COC(Cn2cncn2)(c2ccc(Cl)cc2Cl)O1 (stereo not drawn),outcome,[16],inactive
CCCCNC(=O)n1c(NC(=O)OC)nc2ccccc21,AC50,[17],14.2 µM (active)
CO/C=C(/C(=O)OC)c1ccccc1Oc1cc(Oc2ccccc2C#N)ncn1,outcome,[20],inactive
same,outcome,[4],inactive
same,outcome,[5],inactive
same,outcome,[12],inactive
N#Cc1nn(-c2c(Cl)cc(C(F)(F)F)cc2Cl)c(N)c1S(=O)C(F)(F)F (stereo not drawn),outcome,[4],inactive
CCc1nn(C)c(C(=O)NCc2ccc(C(C)(C)C)cc2)c1Cl,outcome,[18],inactive
same,AC50,[9],16.4 µM (active)
same,outcome,[4],inactive
Cc1ccc(-c2c(Cl)nc(C#N)n2S(=O)(=O)N(C)C)cc1,outcome,[14],inactive
same,outcome,[6],inactive
CN(C)C(=S)SSC(=S)N(C)C,outcome,[14],inactive
same,outcome,[20],inactive
same,AC50,[1],6.68 µM (active)
CCOP(=S)(OCC)SCn1c(=O)oc2cc(Cl)ccc21,outcome,[2],inactive
COc1ccc(C(c2ccc(OC)cc2)C(Cl)(Cl)Cl)cc1,outcome,[15],inactive
COc1nc(C)nc(NC(=O)NS(=O)(=O)c2ccccc2Cl)n1,outcome,[13],inactive
same,outcome,[18],inactive
same,outcome,[9],inactive
same,outcome,[3],inactive
same,outcome,[15],inactive
COc1nc(NC(C)C)nc(NC(C)C)n1,outcome,[3],inactive
Cc1c(F)c(F)c(COC(=O)C2C(/C=C(\Cl)C(F)(F)F)C2(C)C)c(F)c1F (stereo not drawn),outcome,[18],inactive
same,outcome,[9],inactive
CC(C)(C)c1ccc(CSc2cnn(C(C)(C)C)c(=O)c2Cl)cc1,AC50,[9],17 µM (active)
O=C(Nc1ccccc1)Nc1ccnc(Cl)c1,outcome,[11],inactive
same,outcome,[17],inactive
Fc1ccc(Oc2ccnc3cc(Cl)cc(Cl)c23)cc1,AC50,[11],17 µM (active)
same,outcome,[20],inactive
COc1cnc(OC)n2nc(NS(=O)(=O)c3c(OCC(F)F)cccc3C(F)(F)F)nc12,outcome,[7],inactive
